Data taken from PubChem BioAssay AID2528 (National Center for Advancing Translational Sciences (NCATS), 2010).
Out of some 350,000 compounds screened, about 700 (0.2%) were called active. This is one part of a sample in which actives are shown more often than they occur. Values without a mark were called inactive. Calls follow the shape of the dose curve; as a rule, active = well fitted inhibition curve with a large enough effect; inconclusive = small, poorly fitted or top-dose-only effect; inactive = flat fitted curve, though single readings scatter.

Each compound was assayed against RecQ-like DNA helicase BLM (Homo sapiens) (UniProt P54132) (assay: qHTS Assay for Inhibitors of Bloom's syndrome helicase (BLM)). Settings: recombinant BLM DNA unwinding, fluorescence dequenching; series mostly up to 56.1 µM; activity change, negative = inhibition: at the top concentration.
Chain of RecQ-like DNA helicase BLM (Homo sapiens) (P54132 whole entry, looked up): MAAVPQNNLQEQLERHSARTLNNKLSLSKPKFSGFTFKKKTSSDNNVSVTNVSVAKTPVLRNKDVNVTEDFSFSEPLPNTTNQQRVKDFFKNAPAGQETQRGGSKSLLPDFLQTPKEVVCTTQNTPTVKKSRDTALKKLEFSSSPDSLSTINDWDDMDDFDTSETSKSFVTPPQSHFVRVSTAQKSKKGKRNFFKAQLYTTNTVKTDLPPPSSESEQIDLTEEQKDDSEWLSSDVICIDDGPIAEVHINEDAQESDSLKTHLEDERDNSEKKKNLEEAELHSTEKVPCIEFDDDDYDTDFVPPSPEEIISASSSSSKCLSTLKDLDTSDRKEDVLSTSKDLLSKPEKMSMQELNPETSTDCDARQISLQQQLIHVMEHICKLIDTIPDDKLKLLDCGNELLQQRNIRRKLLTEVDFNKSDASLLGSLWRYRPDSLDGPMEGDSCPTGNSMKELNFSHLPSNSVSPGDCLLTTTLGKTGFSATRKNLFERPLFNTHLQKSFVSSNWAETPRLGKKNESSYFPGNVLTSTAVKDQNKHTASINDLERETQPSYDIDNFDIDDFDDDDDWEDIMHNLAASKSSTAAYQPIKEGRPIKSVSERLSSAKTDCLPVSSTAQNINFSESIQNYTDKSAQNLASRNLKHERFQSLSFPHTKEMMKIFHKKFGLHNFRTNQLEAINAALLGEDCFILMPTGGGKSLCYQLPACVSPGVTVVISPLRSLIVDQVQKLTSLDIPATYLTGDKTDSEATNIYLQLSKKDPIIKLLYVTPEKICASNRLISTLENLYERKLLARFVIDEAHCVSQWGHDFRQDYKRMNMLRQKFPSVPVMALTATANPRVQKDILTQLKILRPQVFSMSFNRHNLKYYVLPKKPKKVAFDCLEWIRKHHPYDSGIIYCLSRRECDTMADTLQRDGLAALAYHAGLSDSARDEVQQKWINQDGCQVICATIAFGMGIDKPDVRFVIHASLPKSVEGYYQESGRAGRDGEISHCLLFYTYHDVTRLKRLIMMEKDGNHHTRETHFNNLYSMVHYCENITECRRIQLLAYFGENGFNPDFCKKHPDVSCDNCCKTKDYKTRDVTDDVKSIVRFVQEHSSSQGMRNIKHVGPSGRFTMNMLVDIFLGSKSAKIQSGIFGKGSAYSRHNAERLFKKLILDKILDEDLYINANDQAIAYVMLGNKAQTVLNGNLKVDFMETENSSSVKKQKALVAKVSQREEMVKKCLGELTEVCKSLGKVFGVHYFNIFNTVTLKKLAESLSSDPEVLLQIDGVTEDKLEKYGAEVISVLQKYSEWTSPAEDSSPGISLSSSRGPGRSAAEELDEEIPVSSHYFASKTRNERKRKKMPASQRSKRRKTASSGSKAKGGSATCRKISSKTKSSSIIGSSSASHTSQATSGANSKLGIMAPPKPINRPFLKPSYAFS
Description: Survival of cells and the faithful propagation of the genome depend on elaborate mechanisms of detecting and repairing DNA damage. Treatment of advanced cancer relies on radiation therapy or chemotherapy, which kill cancer cells by causing extensive DNA damage. It is often found, that cancer cells develop resistance to therapy through enhanced activity of DNA repair functions; this has led to an increased interest in developing drugs that interfere with DNA repair, which could sensitize cancer cells to conventional therapy.
This validation qHTS assay pertains to human BLM, which is important in resolving abnormal DNA structures formed during replication or homologous recombination. Shutting down the expression of BLM leads to chromosomal instability and higher radiation sensitivity in cultured cells.
The validation assay was a fluorescence quenching based kinetic qHTS for BLM Helicase DNA unwinding. The activity was measured as ATP-dependent separation of a 20-bp DNA duplex extended by 30-nt single-stranded tails (forked duplex). The forked DNA substrate was tagged with rhodamine fluorophore (carboxytetramethyl rhodamine, TAMRA) and BHQ-2 (Black Hole Quencher 2) dark quencher. Strand separation results in an increase in the fluorescence of TAMRA (excitation 525 nm, emission 598 nm). This substrate construct operates in a red-shifted region where very few compound library members have been noted to fluoresce (PubChem AIDs 593 and 594). An additional feature of the assay is the inclusion of 2.5 ug/ml poly (dIdC), to reduce interference by compounds such as DNA intercalators, a major source of false inhibitors.
Ian Hickson, University of Oxford
Opher Gileadi, Structural Genomics Consortium, University of Oxford
Screening Center PI: Austin, C.P.
Screening Center: NIH Chemical Genomics Center [NCGC]
Three uL of reaction buffer (25 mM Tris-HCl (pH 8.0), 5 mM NaCl, 2 mM MgCl2, 1mM DTT, 0.01% Tween- 20, and 2.5 ug/ml poly(dI-dC), including enzyme (50 nM BLM), were dispensed into a 1536-well Greiner black assay plate via solenoid-valve based nanoliter dispensers. Compounds (23 nl each in columns 5-48) and control (23 nl each in column 2 as dose-response) were transferred via a Kalypsys pintool equipped with a 1536-pin array. The plates were incubated for 15 min at room temperature, and then 1 ul of substrates (200 nM DNA and 2 mM ATP, final concentrations) was added to start the reaction. The plate was transferred into a ViewLux high-throughput CCD imager where the reaction progress was measured in a discontinuous kinetic mode (two reads spaced 2 hours apart, with intermediate room temperature incubation of the covered assay plate) by using standard red-fluorescence optics (excitation filter 525 nm, emission filter 598 nm). Enzyme-free and vehicle (DMSO) controls were included for signal normalization.
Also: nearly all actives have a fitted effect of over 35% in size.
Potency is read from the fitted curve at half-maximal effect.

SMILES | activity change, negative = inhibition [%] | Potency
CCCCCCCCCCCCN=C(N)N | -12.6 | –
COc1cccc(N2C(=O)NC(=O)/C(=C\c3ccc([N+](=O)[O-])s3)C2=O)c1 | -15.1 | –
COc1ccc(N2C(=O)/C(=C/c3ccco3)C(=O)NC2=S)cc1 | – | 12.6 µM (active)
C[C@]12O[C@H](C[C@@]1(O)C(=O)O)n1c3ccccc3c3c4c(c5c6ccccc6n2c5c31)CNC4=O | 4.13 | –
O=C1CCc2cccc3c2N1CC3 | 1.45 | –
CN(C)C[C@H]1CCCC[C@]1(O)c1cccc(O)c1 | -3.36 | –
COC([CH2][Hg])CNC(=O)c1ccccc1OCC(=O)O (stereo not given) | 3.32 | –
O=C(OCC1O[C@@H](OC(=O)c2cc(O)c(O)c(O)c2)[C@@H](OC(=O)c2cc(O)c(O)c(O)c2)[C@@H](OC(=O)c2cc(O)c(O)c(O)c2)[C@@H]1OC(=O)c1cc(O)c(O)c(O)c1)c1cc(O)c(O)c(O)c1 (stereo not given in full) | – | 0.501 µM (active)
CC[N+](C)(CC)CCC[n+]1c(-c2ccccc2)c2cc(N)ccc2c2ccc(N)cc21 | – | 5.01 µM (active)
CC(=O)[O][Sn]([c]1ccccc1)([c]1ccccc1)[c]1ccccc1 | -1.25 | –
C[C@@H]1C[C@H]2CC[C@H](O2)[C@H](C)C(=O)O[C@@H](C)C[C@@H]2CC[C@@H](O2)[C@@H](C)C(=O)O[C@H](C)C[C@H]2CC[C@H](O2)[C@H](C)C(=O)O[C@@H](C)C[C@@H]2CC[C@@H](O2)[C@@H](C)C(=O)O1 | -1.93 | –
N#Cc1cc(Br)c(O)c(Br)c1 | -1.65 | –
C[C@H]1C/C=C/[C@@H]2[C@@H]3O[C@]3(C)[C@@H](C)[C@H]3[C@H](Cc4ccccc4)NC(=O)[C@]32OC(=O)O/C=C/[C@](C)(O)C1=O | 0.289 | –
CCN(CC)c1nc(C)cc(OP(=S)(OC)OC)n1 | -6.05 | –
CC(C)(Cc1c[nH]c2ccc(Cl)cc12)NCCOc1ccccc1OCC1CC1 | -0.797 | –
